We go through 18 molecules from PubChem BioAssay.

Usually inhibition stands for the relative decrease from the control value, in per cent.

Experiment [1] can be described thus: antimalarial activity against Dd2 strain (AID 2302;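 active = growth inhibition above 50% at the single 2 µM test dose, taken to imply half-maximal potency below 2 µM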;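 note: 0% = DMSO untreated growth and 100% = chloroquine plus artemisinin killed control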). The note with it: P. falciparum Dd2 in RBCs, LDH growth readout, 72 h; at 2 µM; stronger effect = higher value.
A short description of experiment [2]: HepG2 cytotoxicity, primary screen, cytotoxicity control for P. falciparum antimalarial project, cell-based, ATP luminescence (AID 2303;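 active = inhibition above 50%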;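 note: 0% = DMSO wells and 100% = digitonin-killed cells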). The note with it: HepG2 viability, 24-48 h, at 10 µM, stronger effect = higher value.
The target in experiment [3] is L-lactate dehydrogenase (Plasmodium falciparum (isolate CDC / Honduras)) (UniProt Q27743). Put plainly: PfLDH activity inhibition – cell lysate, 3D7 strain, counter-screen for P. falciparum growth inhibition project (AID 2304).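 Note: 0% = vehicle and 100% = reference inhibitor.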 The note with it: P. falciparum 3D7 crude extract, LDH APAD/NBT absorbance; at 2 µM; stronger effect = higher value.
A short description of experiment [4]: inhibition of 3D7 malaria parasite growth – strain 3D7 (AID 2306).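 Note: 0% = DMSO wells and 100% = chloroquine plus artemisinin control wells.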 The note with it: P. falciparum 3D7 erythrocytic growth, LDH absorbance, 72 h; at 2 µM; stronger effect = higher value.
The target in experiment [5] is Calcium-dependent protein kinase 1 (Plasmodium falciparum (isolate 3D7)) (UniProt P62344). Put plainly: PfCDPK1 kinase inhibitors, biochemical, TCAMS library (AID 1159585; cut-off not given, nearly all actives have IC50 up to about 0.98 µM;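 note: inhibitors leave more ATP so luminescence rises with inhibition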). Conditions: recombinant PfCDPK1, Kinase-Glo ATP depletion luminescence. In general terms: Kinase-Glo measures the ATP left after a reaction by luminescence.
Experiment [6] addresses Plasmodium falciparum protein kinase 6 (PK6, PF3D7_1337100) (UniProt Q8IDW1). Put plainly: PfPK6 kinase inhibitors, biochemical, TCAMS library (AID 1159586). Conditions: recombinant PfPK6, Kinase-Glo ATP depletion luminescence.
For experiment [7], the target named is Protein kinase 7 (PK7), Plasmodium falciparum 3D7 (PF3D7_0213400) (UniProt Q7YTF7). Put plainly: inhibition of Plasmodium PK7 catalytic activity – biochemical, TCAMS antimalarial set, Kinase-Glo luminescence (AID 1159587). Conditions: recombinant PfPK7, Kinase-Glo ATP depletion luminescence.
Experiment [8] has as its target Calcium-dependent protein kinase 4 (Plasmodium falciparum (isolate 3D7)) (UniProt Q8IBS5). Put plainly: PfCDPK4 kinase inhibitors, biochemical, TCAMS library (AID 1159588; cut-off not given, nearly all actives have IC50 up to about 0.91 µM). Conditions: recombinant PfCDPK4, Kinase-Glo ATP depletion luminescence.

Molecules are shown by their SMILES. Values without a mark were called inactive. For part of these data: Measured potencies and affinities stand elsewhere. Activity calls are given as the source filed them. Unless noted, the rule behind the calls is not given here.

Sequence of Calcium-dependent protein kinase 4 (Plasmodium falciparum (isolate 3D7)) (Q8IBS5 whole entry, looked up): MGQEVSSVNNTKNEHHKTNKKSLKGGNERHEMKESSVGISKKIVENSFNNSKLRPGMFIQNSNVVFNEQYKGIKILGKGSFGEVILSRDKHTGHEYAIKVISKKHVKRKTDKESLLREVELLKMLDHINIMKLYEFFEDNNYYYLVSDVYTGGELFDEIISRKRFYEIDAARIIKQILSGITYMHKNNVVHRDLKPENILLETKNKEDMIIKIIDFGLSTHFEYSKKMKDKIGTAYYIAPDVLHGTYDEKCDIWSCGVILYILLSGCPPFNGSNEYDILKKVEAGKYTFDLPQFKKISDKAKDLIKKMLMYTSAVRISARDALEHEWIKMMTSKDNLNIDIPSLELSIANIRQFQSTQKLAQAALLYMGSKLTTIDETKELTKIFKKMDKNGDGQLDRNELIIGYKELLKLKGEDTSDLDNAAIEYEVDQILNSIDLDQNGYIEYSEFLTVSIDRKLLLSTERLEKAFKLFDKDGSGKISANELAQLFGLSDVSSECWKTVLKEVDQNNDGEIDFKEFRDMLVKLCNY
Sequence of Plasmodium falciparum protein kinase 6 (PK6, PF3D7_1337100) (Q8IDW1 1-305): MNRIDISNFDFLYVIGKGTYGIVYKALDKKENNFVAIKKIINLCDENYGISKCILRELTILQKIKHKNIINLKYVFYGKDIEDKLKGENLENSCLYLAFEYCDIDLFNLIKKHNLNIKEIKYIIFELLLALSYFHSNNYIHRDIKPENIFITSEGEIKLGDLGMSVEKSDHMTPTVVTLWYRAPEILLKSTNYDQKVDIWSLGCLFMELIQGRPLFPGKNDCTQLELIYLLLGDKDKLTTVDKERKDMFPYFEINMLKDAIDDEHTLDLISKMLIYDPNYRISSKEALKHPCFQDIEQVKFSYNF
Sequence of L-lactate dehydrogenase (Plasmodium falciparum (isolate CDC / Honduras)) (Q27743 whole entry, looked up): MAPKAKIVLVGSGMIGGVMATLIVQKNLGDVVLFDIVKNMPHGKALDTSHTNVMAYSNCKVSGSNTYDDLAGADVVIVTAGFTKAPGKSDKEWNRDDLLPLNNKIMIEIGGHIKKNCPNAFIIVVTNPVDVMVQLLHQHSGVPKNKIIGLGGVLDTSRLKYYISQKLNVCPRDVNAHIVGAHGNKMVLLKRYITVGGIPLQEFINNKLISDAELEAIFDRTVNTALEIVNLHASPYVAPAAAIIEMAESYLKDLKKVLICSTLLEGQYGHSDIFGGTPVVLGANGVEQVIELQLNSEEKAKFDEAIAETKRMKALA
Sequence of Protein kinase 7 (PK7), Plasmodium falciparum 3D7 (PF3D7_0213400) (Q7YTF7 1-343): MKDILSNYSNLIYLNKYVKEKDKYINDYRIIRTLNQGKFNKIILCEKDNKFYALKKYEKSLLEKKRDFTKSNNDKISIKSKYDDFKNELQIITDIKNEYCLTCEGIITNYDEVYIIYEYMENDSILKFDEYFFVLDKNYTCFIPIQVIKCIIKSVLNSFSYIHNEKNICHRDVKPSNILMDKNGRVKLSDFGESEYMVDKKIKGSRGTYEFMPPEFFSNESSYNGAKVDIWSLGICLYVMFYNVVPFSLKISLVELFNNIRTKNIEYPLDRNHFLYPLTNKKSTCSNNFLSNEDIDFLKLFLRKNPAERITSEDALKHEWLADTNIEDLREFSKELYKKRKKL
Sequence of Calcium-dependent protein kinase 1 (Plasmodium falciparum (isolate 3D7)) (P62344 whole entry, looked up): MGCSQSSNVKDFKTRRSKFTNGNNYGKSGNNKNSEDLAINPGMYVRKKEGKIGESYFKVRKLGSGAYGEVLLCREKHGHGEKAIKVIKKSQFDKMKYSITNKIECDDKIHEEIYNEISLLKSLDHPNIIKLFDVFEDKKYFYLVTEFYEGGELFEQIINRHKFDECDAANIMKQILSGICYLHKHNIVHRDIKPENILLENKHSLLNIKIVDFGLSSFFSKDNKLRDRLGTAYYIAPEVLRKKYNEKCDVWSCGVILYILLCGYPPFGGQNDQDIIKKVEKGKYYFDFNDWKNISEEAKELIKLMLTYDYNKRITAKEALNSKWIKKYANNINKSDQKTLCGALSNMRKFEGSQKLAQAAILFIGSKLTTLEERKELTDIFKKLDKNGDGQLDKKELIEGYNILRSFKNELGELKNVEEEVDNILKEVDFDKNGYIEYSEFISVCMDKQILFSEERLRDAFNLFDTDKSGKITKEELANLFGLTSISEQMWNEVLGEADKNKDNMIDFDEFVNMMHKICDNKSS

As for `CCOc1ccc2c(c1)N(C(=O)C=Cc1ccccc1)C(C)(C)c1ssc(=S)c1-2`, the growth inhibition in experiment [1] was 77% (active); in experiment [4], 83% (active). Besides, the results for the inhibition in experiment [2] and in experiment [3] were 3% and -1%, respectively. Moreover, the result in experiment [5], in experiment [6], in experiment [7] and in experiment [8] was inactive.
`O=C(Nc1cc(F)c(F)c(-c2cccnc2)c1)N1CCc2cc(Cl)c(Cl)cc21`: the growth inhibition was 9% in experiment [1] and 94% (active) in experiment [4]. The inhibition in experiment [2] is 0%; in experiment [3] it was 5%. Moreover, the result in experiment [5], in experiment [6], in experiment [7] and in experiment [8] was inactive.
Regarding `CO/C(=C\C=C\c1cc2cc(Cl)c(Cl)cc2[nH]1)C(=O)NC1C[C@@H](C)N(C)[C@@H](C)C1` (some centres undefined), the growth inhibition in experiment [1] was 57% (active); in experiment [4], 97% (active). Moreover, the inhibition in experiment [2] was 64% (active); in experiment [3], 1%. Further, the outcome in experiment [5], in experiment [6], in experiment [7] and in experiment [8] was inactive.
Consider `COC(=O)/C=C/c1ccc(CCC(C)NCC(O)c2cccc(Cl)c2)cc1` (centres undefined), for which the growth inhibition is 77% (active) in experiment [1] and 94% (active) in experiment [4]. Further, the inhibition in experiment [2] is 5%; in experiment [3], 4%. In addition, the result in experiment [5], in experiment [6], in experiment [7] and in experiment [8] was inactive.
On to `Cc1cccc2[nH]c(-c3ccc(-c4cccc(NC(=O)NCc5ccccc5)c4)cc3)nc12`, for which the results for the growth inhibition in experiment [1] and in experiment [4] were 0% and 95% (active), respectively. The inhibition in experiment [2] was 25%; in experiment [3] it was -6%. The outcome in experiment [5], in experiment [6], in experiment [7] and in experiment [8] was inactive.
For the molecule `Nc1nc2ncn(COC(COCc3ccccc3)COCc3ccccc3)c2c(=O)[nH]1` (tested in a mixture with another compound), the results for the growth inhibition in experiment [1] and in experiment [4] were 57% (active) and 86% (active), respectively. Besides, the inhibition in experiment [2] was 18%; in experiment [3], -7%. For the same molecule, the outcome in experiment [5], in experiment [6], in experiment [7] and in experiment [8] was inactive.
Consider `CN1CCC(c2nc(N)no2)C1` (centres undefined), for which the growth inhibition in experiment [1] was 2%; in experiment [4], 95% (active). Further, the results for the inhibition in experiment [2] and in experiment [3] were 15% and 0%, respectively. The result in experiment [5], in experiment [6], in experiment [7] and in experiment [8] was inactive.
As to `CCOCCCn1c(=N)c(C(=O)NC(C)c2ccccc2)cc2c(=O)n3cccc(C)c3nc21` (centres undefined), the growth inhibition in experiment [1] is 31%; in experiment [4], 95% (active). The figures for the inhibition in experiment [2] and in experiment [3] were 24% and -4%, respectively. For the same molecule, the result in experiment [5], in experiment [6], in experiment [7] and in experiment [8] was inactive.
As to `CCN(CCCN1CCCCC1)c1cc(C)nc(Nc2ccc(Cl)cc2C)n1`, the growth inhibition was 46% in experiment [1] and 95% (active) in experiment [4]. Besides, the figures for the inhibition in experiment [2] and in experiment [3] were 44% and 2%, respectively. Moreover, the result in experiment [5], in experiment [6], in experiment [7] and in experiment [8] was inactive.
As for `CN(Cc1ccc(-c2ccc(C(F)(F)F)cc2)cc1)C(=O)Cn1c(CCc2cccc(F)c2F)nc(=O)c2ccc(N3CCN(CCN4CCCCC4)CC3)nc21`, the figures for the growth inhibition in experiment [1] and in experiment [4] were 100% (active) and 101% (active), respectively. In addition, the inhibition in experiment [2] was 100% (active); in experiment [3], 5%. Further, the outcome in experiment [5], in experiment [6], in experiment [7] and in experiment [8] was inactive.
Take `O=C(CCN(Cc1ccco1)c1nc(-c2ccc(F)cc2)nc2ccccc12)NC1CC1`: the growth inhibition in experiment [1] was 54% (active); in experiment [4] it was 94% (active). The inhibition in experiment [2] is -12%; in experiment [3], 4%. Further, the result in experiment [5], in experiment [6], in experiment [7] and in experiment [8] was inactive.
In the case of `Cc1cnc(CN(Cc2ccc(-c3ccc(CNCCc4ccc(S(C)(=O)=O)cc4)cn3)cc2)C(=O)c2nn(-c3ccccc3)nc2C)cn1`, the growth inhibition was 21% in experiment [1] and 84% (active) in experiment [4]. The inhibition in experiment [2] is 11%; in experiment [3], 0%. Besides, the result in experiment [5], in experiment [6], in experiment [7] and in experiment [8] was inactive.
With `Cc1cccc2[nH]c(-c3ccc(-c4cccc(CN5CCCC(N)C5)c4)s3)nc12` (centres undefined), the growth inhibition in experiment [1] was 94% (active); in experiment [4], 100% (active). Also, the inhibition in experiment [2] was 17%; in experiment [3] it was 4%. Moreover, the outcome in experiment [5], in experiment [6], in experiment [7] and in experiment [8] was inactive.
For `CCCC(CNCc1cccc(OC(F)(F)C(F)F)c1)CNc1cc(=O)c2ccccc2[nH]1` (centres undefined), the figures for the growth inhibition in experiment [1] and in experiment [4] were 94% (active) and 101% (active), respectively. Besides, the figures for the inhibition in experiment [2] and in experiment [3] were -1% and 1%, respectively. Also, the result in experiment [5], in experiment [6], in experiment [7] and in experiment [8] was inactive.
For the molecule `O=C(Nc1cccc(CN2CCN(C(=O)c3cccc(F)c3)CC2)c1)c1ccco1`, the values for the growth inhibition in experiment [1] and in experiment [4] were 55% (active) and 88% (active), respectively. For the same molecule, the inhibition in experiment [2] was 7%; in experiment [3] it was 4%. Further, the outcome in experiment [5], in experiment [6], in experiment [7] and in experiment [8] was inactive.
For `CC(C)CCNC(=O)c1cnc2c(O)cccc2c1Nc1cccc(NC(=O)c2ccc(F)cc2)c1`, the growth inhibition is 43% in experiment [1] and 93% (active) in experiment [4]. Also, the figures for the inhibition in experiment [2] and in experiment [3] were 51% (active) and -1%, respectively. Moreover, the result in experiment [5], in experiment [6], in experiment [7] and in experiment [8] was inactive.
Regarding `O=C(Nc1ccc(OC2CCN(Cc3ccccc3)CC2)c(Cl)c1)c1ccsc1`, the growth inhibition in experiment [1] was 92% (active); in experiment [4] it was 87% (active). Further, the inhibition in experiment [2] is 3%; in experiment [3], 4%. Besides, the outcome in experiment [5], in experiment [6], in experiment [7] and in experiment [8] was inactive.
For the molecule `CCNC(C)(C)CN(Cc1ccc(-c2ccc(C(F)(F)F)cc2)cc1)C(=O)Cn1c(SCc2ccc(F)cc2)nc(=O)c2c1CCC2`, the results for the growth inhibition in experiment [1] and in experiment [4] were 94% (active) and 95% (active), respectively. The inhibition in experiment [2] was 99% (active); in experiment [3], 2%. For the same molecule, the result in experiment [5], in experiment [6], in experiment [7] and in experiment [8] was inactive.
